# According to a collection of fitness landscapes (doi:10.1126/science.1257360):
# Whole data set: some 140,000 sequences, median “enrichment ratio after two sorts for PhoP signalling” near 0, cut for the highest 2% near 11. Shown is part of a subset that was picked to be rich in the highest values.
# B1: PhoQ; a variant is named by its letters at X, in order, P23837 (parent)
# chain: MKKLLRLFFPLSLRVRFLLATAAVVLVLSLAYGMVALIGYSVSFDKTTFRLLRGESNLFYTLAKWENNKLHVELPENIDKQSPTMTLIYDENGQLLWAQRDVPWLMKMIQPDWLKSNGFHEIEADVNDTSLLLSGDHSIQQQLQEVREDDDDAEMTHSVAVNVYPATSRMPKLTIVVVDTIPVELKSSYMVWSWFIYVLSANLLLVIPLLWVAAWWSLRPIEALAKEVRELEEHNRELLNPATTRELTSLVRNLNRLLKSERERYDKYRTTLTDLTHSLKTPLXXLQXXLRSLRSEKMSVSDAEPVMLEQISRISQQIGYYLHRASMRGGTLLSRELHPVAPLLDNLTSALNKVYQRKGVNISLDISPEISFVGEQNDFVEVMGNVLDNACKYCLEFVEISARQTDEHLYIVVEDDGPGIPLSKREVIFDRGQRVDTLRPGQGVGLAVAREITEQYEGKIVAGESMLGGARMEVIFGRQHSAPKDE
# Variants of: B1
# Test: enrichment ratio after two sorts for PhoP signalling (ratio (wild type AVST 3.29)); higher = more functional
# Conditions: with PhoP (E. coli)
row,Variant,enrichment ratio
1,GKTM,1.84
2,IPYY,≤ 0.25
3,KKIV,≤ 0.25
4,GAYK,≤ 0.25
5,LLMQ,≤ 0.25
6,HFHH,≤ 0.25
7,ATFM,≤ 0.25
8,ANVA,3.53
9,ANLA,5.31
10,ANMI,26.5
11,ANLS,12
12,ANMR,5.84
13,TRVV,14.5
14,ANVV,11.6
15,QRVV,≤ 0.25
16,AHVV,≤ 0.25
17,ANLW,9.25
18,AIVV,10
19,HRVV,≤ 0.25
20,QRFS,≤ 0.25
21,DWEC,≤ 0.25
22,RQRD,≤ 0.25
23,NCDF,≤ 0.25
24,HLKR,≤ 0.25
25,RGHG,≤ 0.25
26,TPEY,≤ 0.25

row,Variant,enrichment ratio
1,SLIG,≤ 0.25
2,YMIK,≤ 0.25
3,RLMY,≤ 0.25
4,KLYR,≤ 0.25
5,ANMD,≤ 0.25
6,LNMC,7.24
7,AKMS,3.84
8,MNMC,3.1
9,ANMV,19.1
10,AAVT,2.41
11,ATMS,6.27
12,TNMC,35.5
13,ALVT,1.4
14,AKVT,12.6
15,ANMW,≤ 0.25
16,AIMS,14.3
17,FEGD,≤ 0.25
18,YPGN,≤ 0.25
19,WAKM,≤ 0.25
20,PMHP,≤ 0.25
21,ALWL,≤ 0.25
22,HRYP,≤ 0.25
23,YHPC,≤ 0.25
24,LYDW,≤ 0.25
25,VILC,0.339
26,DWCS,≤ 0.25

row,Variant,enrichment ratio
1,ANND,≤ 0.25
2,ANVT,15
3,ADVT,≤ 0.25
4,HFIY,≤ 0.25
5,MIKG,≤ 0.25
6,SCMW,6.03
7,SIMA,4.54
8,SCVG,5.95
9,KCMF,≤ 0.25
10,TYMA,1.56
11,SCMA,15.7
12,SCMV,9.09
13,SCHF,≤ 0.25
14,SCMF,12.3
15,SCMI,27.9
16,SCMG,25.9
17,SCIG,3.69
18,WPNL,≤ 0.25
19,ERAD,≤ 0.25
20,SRLT,≤ 0.25
21,KMYN,≤ 0.25
22,IRST,≤ 0.25
23,LAMD,≤ 0.25
24,FSHH,≤ 0.25
25,WVRL,≤ 0.25
26,YRGN,≤ 0.25

row,Variant,enrichment ratio
1,TIYR,2.57
2,IKRH,≤ 0.25
3,VSMQ,2.71
4,TNAC,3.13
5,GYAC,≤ 0.25
6,GNAC,12.5
7,GITE,≤ 0.25
8,MNAC,27.7
9,MNFC,≤ 0.25
10,GIYS,≤ 0.25
11,LNAC,≤ 0.25
12,GIAC,11.8
13,PCAQ,≤ 0.25
14,DTYT,≤ 0.25
15,MFKP,≤ 0.25
16,SQVA,4.56
17,WPDN,≤ 0.25
18,HVPR,≤ 0.25
19,KKRG,≤ 0.25
20,QGVQ,≤ 0.25
21,APCH,≤ 0.25
22,SELT,20.5
23,KYLT,≤ 0.25
24,SELI,24.6
25,SELA,12.4
26,SYLI,0.306

row,Variant,enrichment ratio
1,SEAS,26.6
2,SLAS,5.06
3,SEWI,3.57
4,SEYI,4.33
5,SLLI,7.62
6,KYAS,≤ 0.25
7,SEDT,≤ 0.25
8,WRRM,≤ 0.25
9,YYVL,≤ 0.25
10,IENI,≤ 0.25
11,GVPH,≤ 0.25
12,PCMW,≤ 0.25
13,GSWF,≤ 0.25
14,HSKP,≤ 0.25
15,WEQY,≤ 0.25
16,IRFS,≤ 0.25
17,SELS,20.9
18,KYLY,≤ 0.25
19,SFLY,0.911
20,QEVT,≤ 0.25
21,SELY,11.4
22,SQVT,5.85
23,NEVT,≤ 0.25
24,SLVT,0.291
25,SPLS,≤ 0.25
26,SEVT,16.8

row,Variant,enrichment ratio
1,KYLS,≤ 0.25
2,MEVT,27.6
3,PENI,≤ 0.25
4,PNLE,≤ 0.25
5,DQCP,≤ 0.25
6,HGEI,≤ 0.25
7,SWKP,≤ 0.25
8,WESM,≤ 0.25
9,SENT,2.04
10,SPLY,≤ 0.25
11,SEAD,5.48
12,YTLY,1.95
13,SEAT,13.6
14,STAA,4.26
15,SPLD,≤ 0.25
16,SEET,6.48
17,KYLD,≤ 0.25
18,STLY,13.1
19,SEAA,14.3
20,SELD,14
21,DWIM,≤ 0.25
22,NPSS,≤ 0.25
23,FFHH,0.731
